Measured values taken from the supplement of paper PMC10338343.
± gives the standard deviation.

How the values were obtained:
[1] = tested on: MILI (PIWIL2) piRISC loaded with L1MC piRNA (26 nt); test: pre-steady-state target cleavage rate (min^-1); guide: L1MC piRNA 5'p-UAACUAAAUACUAUGCAAGCUGUAGG; higher = faster piRNA-guided slicing of the target
How it was run: (§1)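 The method was Cleave-'n-Seq, in which uncleaved targets from a transcribed, DNA-blocked target RNA library were sequenced after exposure to active affinity-purified piRISC carrying one synthetic guide, with or without GTSF1 partner protein. Reactions contained 0.1 nM library, 1 nM piRISC and, where present, 500 nM GTSF1 in HEPES–potassium acetate buffer at 33 °C for 0–8 or 0–960 min. Reads were normalised to depth and to weakly complementary targets, three trials were pooled, and k3 was capped at 0.0001 min^-1. The pre-steady-state cleavage rate came from a burst-and-steady-state fit.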

[2] = tested on: EfPiwi piRISC loaded with L1MC piRNA (26 nt); test: pre-steady-state target cleavage rate (min^-1); auxiliary factor: 500 nM Ephydatia muelleri Gtsf1; guide: L1MC piRNA 5'p-UAACUAAAUACUAUGCAAGCUGUAGG; MIWI and MILI are mouse PIWI proteins and EfPiwi is from a freshwater sponge; tags in brackets are library labels; higher = faster piRNA-guided slicing of the target
How it was run: as §1

[3] = auxiliary factor: 500 nM mouse GTSF1
[4] = auxiliary factor: none (no GTSF1)

| Sequence | pre-steady-state target cleavage rate [1, 3] | pre-steady-state target cleavage rate [1, 4] | pre-steady-state target cleavage rate [2] |
| --- | --- | --- | --- |
| UCCUGGUACAGCUUGGUAAGUAUUUAGUAA | 0.18 ± 0.034 | 0.00367 ± 0.0027 |  |
| UCCUGGAUCACCUUGCAUAGUAUUAAGUUA | 0.201 ± 0.034 | 0.00424 ± 0.0023 |  |
| UCCUGGAUGUCGUUGCAUAGUACUUUAGUUA | 0.0156 ± 0.0059 | 0.00645 ± 0.0028 |  |
| UCCUGCUACAGGUUGCAUAGUAUUUAGUUA | 0.246 ± 0.011 | 0.013 ± 0.0028 | 0.0242 ± 0.0053 |
| UCCUGGAACAGCUUGACAUAGUAUUUAGUUA | 0.213 ± 0.016 | 0.00586 ± 0.0022 |  |
| UCCUGGAUGAGGUAGCAUAGUAUUUAGUUA | 0.0611 ± 0.0091 | 0.00664 ± 0.0022 |  |
| UCCUGGAUGUCGUUGCAUCGUAUUUAGUUA | 0.0281 ± 0.0074 | 0.00872 ± 0.0025 |  |
| UCCUCCUACAGCUUGCUUUGUAUUUAGUUA | 0.18 ± 0.017 | 0.00401 ± 0.0023 | 0.0093 ± 0.0052 |
| UCCUGGAUGUCCUUGCAUAGUAUUUGGUUA | 0.0891 ± 0.016 | 0.00707 ± 0.0022 | 0.00366 ± 0.0027 |
| UCCUGGAUGAGCUUGCAUGGUAUUUAGUUA | 0.195 ± 0.023 | 0.017 ± 0.0046 | 0.0127 ± 0.0045 |
| UCCUGGUACAGCUUGCAUAGUAUUAUGUUA | 0.131 ± 0.032 | 0.00435 ± 0.0031 |  |
| UCCUGGAUGUGGAAGCAUAGUAUUUAGUUA | 0.026 ± 0.0048 | 0.00344 ± 0.0029 |  |
| UCCUGCUAGAGCUUGCAUAGUAAUUAGUUA | 0.19 ± 0.02 | 0.00448 ± 0.0023 | 0.00471 ± 0.0019 |
| UCCUGGAUGUCGAACCAUAGUAUAUAGUAA | < 0.0001 | < 0.0001 |  |
| UCCUGGAUGUGCUUGGUAAGUAUUUAGUUA | 0.00666 ± 0.0036 | 0.00551 ± 0.0023 |  |
| UCCUGGAUCAGCUUGCAUACUAUUUAGUUA | 0.0716 ± 0.011 | 0.0037 ± 0.0021 |  |
| UCCUGGAUGUCCUUUCAUAGUAUUUAGUUA | 0.0723 ± 0.011 | 0.00458 ± 0.0022 |  |
| UCCUGGAUGUGGUUGCAAAGUAUUUAGUUA | 0.0262 ± 0.0077 | 0.00983 ± 0.0026 |  |
| UCCUGGAUCUGCUUGCAUAGUAUUUACUUA | 0.0527 ± 0.0096 | 0.00348 ± 0.0027 |  |
| UCCUCCUUCAGCUUGCAUAGUUUUUAGUUA | 0.0603 ± 0.0091 | 0.00556 ± 0.0016 | 0.00713 ± 0.0023 |
| UCCUGGAUGUCGAAGCAUAGUAAUUUAGUUA | 0.0148 ± 0.0051 | 0.0059 ± 0.0018 |  |
| UCCUCCUCACAGCUUGCAUAGUAUUUAGUUA | 0.369 ± 0.021 | 0.0102 ± 0.0027 |  |
| UCCUGGAUGUCGAAGCAUAGUAUGUUAGUUA | 0.0233 ± 0.0059 | 0.00487 ± 0.0021 |  |
| UCCUGGAACAGCUUGCAUAGAUUUUAGUUA | 0.0289 ± 0.0057 | 0.003 ± 0.0026 |  |
| UCCUGGAUGUGCUUGCGUAGUAUUUAGUUA | 0.0451 ± 0.013 | 0.0145 ± 0.0037 |  |

| Sequence | pre-steady-state target cleavage rate [1, 3] | pre-steady-state target cleavage rate [1, 4] | pre-steady-state target cleavage rate [2] |
| --- | --- | --- | --- |
| UCCUGGUACAGCUUGCAUAGUGAUUUAGUUA | 0.0336 ± 0.01 | 0.00917 ± 0.0038 |  |
| UCCUGGAACAGCUAGCAUAGUAUUUAGUUA | 0.242 ± 0.019 | 0.00629 ± 0.0023 | 0.015 ± 0.0041 |
| UCCUCCUACAGCUACCAUAGUAUUUAGUUA | 0.2 ± 0.021 | 0.00448 ± 0.0023 | 0.00393 ± 0.0021 |
| UCCUGGAUGUGCUUGCAUAGUAUUAUAGUUA | 0.15 ± 0.025 | 0.006 ± 0.0028 |  |
| UCCUGGAUCAGCUUUGCAUAGUAUUUAGUUA | 0.297 ± 0.016 | 0.0075 ± 0.0028 | 0.103 ± 0.023 |
| UCCUCCUUGUGCUUGCAUAGUAUUUAGUAA | 0.147 ± 0.021 | 0.0033 ± 0.0024 | 0.00675 ± 0.0029 |
| UCCUGGAUGAGCUUGCAUUGUAUUAAGUUA | 0.0879 ± 0.017 | 0.00381 ± 0.0027 | 0.0041 ± 0.0035 |
| UCCUCGUACUGCUUGCAUAGUAUUUAGUUA | 0.264 ± 0.0097 | 0.00745 ± 0.0024 |  |
| UCCUGGAUCAGCUAGCAUAGAAUUUAGUUA | 0.0367 ± 0.0066 | 0.00247 ± 0.0025 |  |
| UCCUGGAUGAGCUUGCAGAGUAUUUAGUUA | 0.0869 ± 0.0095 | 0.00792 ± 0.0024 |  |
| UCCUGGAUGUCGUUGCAUGGUAUUUAGUUA | 0.0354 ± 0.01 | 0.00854 ± 0.0034 |  |
| UCCUGGAUGUCCUUGCAUAGUAAUUUAGUUA | 0.0401 ± 0.013 | 0.00555 ± 0.0026 |  |
| UCCUGGAUGAGCUUGCUUAGUAUUUUGUUA | 0.138 ± 0.021 | 0.00587 ± 0.0022 |  |
| UCCUCCUACAGCUUGCAUAGUAUUCAGUUA | 0.229 ± 0.034 | 0.00319 ± 0.0024 | 0.0063 ± 0.0029 |
| UCCUGCUACAGCUACGAUAGUAUUUAGUUA | 0.243 ± 0.02 | 0.00263 ± 0.0024 |  |
| UCCUCCUACAGCAUGCAUAGUAUUUAGUAA | 0.231 ± 0.019 | 0.00366 ± 0.0021 | 0.00521 ± 0.0023 |
| UCCUGCUACACCUUGCAUAGUAAUUAGUUA | 0.157 ± 0.026 | 0.00684 ± 0.002 | 0.00647 ± 0.0028 |
| UCCUGCUACACCUUGCAUAGUUUUUAGUUA | 0.0358 ± 0.01 | 0.00475 ± 0.0022 | 0.00395 ± 0.002 |
| UCCUGGAUGAGCUUGCAUAGUAUAUAGUUA | 0.24 ± 0.031 | 0.00759 ± 0.0023 | 0.00625 ± 0.0026 |
| UCCUGGAACAGCUUCGCAUAGUAUUUAGUUA | 0.237 ± 0.016 | 0.00647 ± 0.0022 | 0.0367 ± 0.008 |
| UCCUCCUUCAGCUUGCUUAGUAUUUAGUUA | 0.286 ± 0.015 | 0.00762 ± 0.002 | 0.0651 ± 0.022 |
| UCCUGGAACACGCUUGCAUAGUAUUUAGUUA | 0.249 ± 0.025 | 0.0151 ± 0.0044 | 0.0331 ± 0.011 |
| UCCUGCUACAGCUUGCAUAGUAUCUAGUUA | 0.265 ± 0.033 | 0.00553 ± 0.0025 | 0.00723 ± 0.0019 |
| UCCUCCUACACGUUGCAUAGUAUUUAGUUA | 0.321 ± 0.021 | 0.00729 ± 0.0026 | 0.136 ± 0.035 |
| UCCUGGAACAGCUUGCAUAGUAUUUAGUUA [g2:g23:cont:t1A] | 0.297 ± 0.019 | 0.0103 ± 0.0024 | 0.0806 ± 0.018 |
